Laboratory results published in the supplement of paper PMC6555819.

test system: RXRa homodimer (NR concentration 180 nM); assay: PBM binding z-score (relative to random genomic background probes); higher = stronger binding; sequences stand for … in GC…GCGATTGACAGCGTAGAATGAAGG
Method in brief: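 For binding z-scores, the reference was random background probes on custom Agilent 4×180K protein-binding microarrays. These arrays were incubated 1 h with ligand-free nuclear receptor dimers in PBS pH 7.4, 2% milk, 0.02% Triton X-100, 1 mM DTT, 0.2 mg/mL BSA and 0.4 mg/ml salmon testes DNA. Fluorescence was scanned after antibody detection of each partner (one per run) and regression-normalized.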

**Q.** How did the PBM binding z-score turn out when AGAATGAGGTTATACGTAGATCATGGAAGAAAGT was run?
**A.** 2.45

**Q.** How did the PBM binding z-score turn out when ACTCGGAGGACAAAGGTCCGAGCTACGCCAGTGA was run?
**A.** 0.0174

**Q.** How did the PBM binding z-score turn out when TGAATGAGGTTGTAAGATCAGGGAACGTTGCAAA was run?
**A.** 0.396

**Q.** Which PBM binding z-score does the source give for TCTTGTAGATCAACAGGAGGTTTAGAAAGATCGA here?
**A.** -0.0846

**Q.** For CAAACTAGTTCACGAAAGGTCAAAGTCGAATGAC, which PBM binding z-score is on record?
**A.** 7.49

**Q.** For GCTCGGAGAACAAGGTCAGAGCTTTGTCCGTAGA, which PBM binding z-score is on record?
**A.** 2.16

**Q.** Which PBM binding z-score does the source give for TTACCAAGCTGAAGGTCGTTGATCCCTCTGTAGA here?
**A.** 1.13

**Q.** For ACTAGTTGGTCAGCTGAGGTCACACATAATTCGG, which PBM binding z-score is on record?
**A.** 3.93

**Q.** Which PBM binding z-score does the source give for TCTAGCAGGCCAGAGGGTCTCTCAAGAGGTACGG here?
**A.** -0.223

**Q.** AGAACGAAGGCACGCTGAGTTGATAGCAGAGTAG was tested. Which PBM binding z-score did it give?
**A.** 0.0315

**Q.** Which PBM binding z-score does the source give for ACTATTAGTTGACTTAGGGCAACCTATACGACGC here?
**A.** 0.654

**Q.** For GGAACGAGGGCATACGAGTTGATAGCATGGCGAT, which PBM binding z-score is on record?
**A.** 1.02

**Q.** For AGAATGAGGTTACCAAAGATCAGGCAAACGCTTG, which PBM binding z-score is on record?
**A.** 2.65

**Q.** Which PBM binding z-score does the source give for GGAGCGAGGGCAAAGTTGATAGCATCTGTCGACG here?
**A.** 1.7

**Q.** With TTACCAAGGTGAGCTGAGGTCGTTGGTCCAACTC as the sequence, how does the PBM binding z-score read?
**A.** 1.34

**Q.** Which PBM binding z-score does the source give for TCTTGTAGATCAGCAGGTTAAGAATGCTGGCCAA here?
**A.** 0.165

**Q.** How did the PBM binding z-score turn out when CCGACTTGGGCAAGGTTACCATAACGCACAGCCA was run?
**A.** 1.05

**Q.** For CTCGAAAGGTCGCTTGAGGTGAGTATACGGATAA, which PBM binding z-score is on record?
**A.** 3.66

**Q.** With TCTTGTAAATCAAGCAGGTTAAGAAAGCCTGAGT as the sequence, how does the PBM binding z-score read?
**A.** 0.26

**Q.** How did the PBM binding z-score turn out when TCTCGGAGGACACGAAGGTGAGAGCTTTCCAGAG was run?
**A.** 0.152

**Q.** With CCTACAGGGCCAAAAAGGTCATTGATGCCGATAA as the sequence, how does the PBM binding z-score read?
**A.** 5.08

**Q.** How did the PBM binding z-score turn out when AGAATGAGGTTATACGTAGAGCAGGGAAGAAAGT was run?
**A.** 2.1

**Q.** GGAACGAGGGCATTCGAGTTGATAGCCTGGCGAT was tested. Which PBM binding z-score did it give?
**A.** 0.739

**Q.** With CCTGCTAGGTCAATTGTCAGCTAAAGCAGCTCGC as the sequence, how does the PBM binding z-score read?
**A.** 1.41

**Q.** How did the PBM binding z-score turn out when ATCTCTAGGTAGAAGTTCAGTGAATCCCGAGGAT was run?
**A.** 0.602

**Q.** With TCGAGTAGGTTAGGGGCATTCACAATGGCGTCGA as the sequence, how does the PBM binding z-score read?
**A.** 0.424

**Q.** How did the PBM binding z-score turn out when TCATATAGGTTATACAGGTGAAAGTCGGCATCTA was run?
**A.** 2.2

**Q.** ACAGACAGGTGATGAAGGTAACTCACGCTATCAT was tested. Which PBM binding z-score did it give?
**A.** 0.483

**Q.** Which PBM binding z-score does the source give for CCTACTGGGCCCAAGGTCATTGATTCCAATGCTC here?
**A.** 2.82

**Q.** With ACAGACAGGTGATGAAGGTAATTCAGGCTATCAT as the sequence, how does the PBM binding z-score read?
**A.** 0.13

**Q.** With AGAACGAGGGCACGCTGACTTGATAGCAGAGTAG as the sequence, how does the PBM binding z-score read?
**A.** 1.34

**Q.** Which PBM binding z-score does the source give for ATATCTAGGTAAAGATAGTTCAGTGAATGCAAAT here?
**A.** 0.518

**Q.** For GCTGCAAGGTCAGGTTGGTCAGCTAACGGGTACG, which PBM binding z-score is on record?
**A.** 3.72

**Q.** How did the PBM binding z-score turn out when GTACCAAGGTGAATAGGTCGTTGTTGAGTAGGCG was run?
**A.** 1.64

**Q.** TAGCTTAGGTCAGATCGGGCCAGTATACGCTATA was tested. Which PBM binding z-score did it give?
**A.** 1.47

**Q.** GATACAGGGTCAGCTAGAGGCCGGAGTATGGAAA was tested. Which PBM binding z-score did it give?
**A.** 4.04

**Q.** For ATCTCTAGTTAAGACTCAGTTCAGTGAAGAACGC, which PBM binding z-score is on record?
**A.** 0.126

**Q.** GCTAGCAGGCCATTCGGGTCACTCAATGACGGGC was tested. Which PBM binding z-score did it give?
**A.** 1.81

**Q.** How did the PBM binding z-score turn out when AGCTCTAGGTAACCAAGTTCAGTGAATGCCGAAC was run?
**A.** 0.269
